Measured values from the supplement of paper PMC6555819.

These sequences were tested on PPARa:RXRa (NR concentration 270 nM, RXRa partner concentration 90 nM) (assay: PBM binding z-score (relative to random genomic background probes); higher = stronger binding; sequences stand for … in GC…GCGATTGACAGCGTAGAATGAAGG).
Method in brief: (§1)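 Binding z-scores take random background probes as their reference. They come from custom Agilent 4×180K protein-binding microarrays incubated 1 h with ligand-free nuclear receptor dimers, with antibodies against each partner (one per run) detecting binding. Scanned fluorescence was regression-normalized.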

Sequence | PBM binding z-score
CGTCCAAGGCCAAGGTCAGTGAAAGAGACTCGAA | 2.04
CCGACTGGGCCAAGGTTACCATAACGCACAGCCA | 1.01
AGTCATAGTTCAGGACGAGGTAACGTAAAGCACG | 1.54
CGAACTAGGTCAAGGACAGTTAATCTCCGCACGC | 4.46
ATCTCTAGGTAAAAGCTCAGTGAATCCCGAGGAT | 0.485
CGTCCAAGGTCGATGCTAGGTCAGTGAAAGCATT | 1.81
CGTCCAAGGTCAATGCTAGGTCAGTCAAAGCATT | 4.98
TCTTGTAGATCATTAGAGGTTAAGAAAGTGCGCT | 1.77
CGAACGAGGGCATGATTTGATAGCAAATGCCGAT | 0.783
CGGCCTAGGTCAGGGCCAGTATAGGAGGAACGTT | 1.83
CAAACTAGGTCACAGAGGTCATAGTCCGTGCGTA | 6.22
GCTAGCAGGCCATTTGGGTCATTCAATGACGGGC | 1.47
CCTAATGGGCCAAGGTCATTGATCAGTCAAAGCA | 3.86
GCGACTGGGGCATCAGCAGATTACCATAACTTAA | 0.511
TCTCGGAGGACACGAAGGTCCGAGCTTTCCAGAG | 0.0732
ACAGACAGATGAGTGAAGGTAACTCAGCTGGACG | -0.0253
CCTTACGGGTCACTCCAGGTAATAGCATCGGAGT | 4.59
CCTACTGGCCCAAAAAGGTCATTGATGCCGATAA | 4.74
CGAACTAGGTCAGAAGAGGACAGTGAAGGATGAT | 3.14
ATACCAAGGTGATCGTGAGGTCGTGGATACTAAC | 2.17

Sequence | PBM binding z-score
TGTCACAGTTCAAAGGTAACGTAAGTATCCACAC | 4.26
ATCTCTAGGTAAAGATAATTCAGTGAATGCAAAT | 0.312
TGTCAAAGTTCAAAGGTAAGGTAAGTATCCACAC | 5.46
TCAGATAGGTAAATGCTAGGTGAAAGTCCGATCT | 0.824
CCTACTGGGCCAAAGGTCATTGAGTCCAATGCTC | 6.7
GGAACGTGGGCATTCGAGTTGATAGCATGGCGAT | -1.09
TCTGCCAGGTCAGTTGGTCAGCTAACGAGCTGCC | 1.61
ATCTCTAGGTAAAAGTTCCGTGAATCCCGAGGAT | 1.5
TTTAGCAGGCCAGAGGGTCACTCAAGAGGTACGG | 2.32
CGAACTAGGTCATCCAGGAAAGTGAATACATTGA | 5.01
GATACAGGGTAAAGGCCAGAGTACGCGTATTGAT | 2.46
TCTGCTAGGTCAACGATGTTCAGCTAATCTGCTA | 3.1
TCGTGTAGGTTAGTCGGGGCATTCAGCCAACATA | 1.16
CCGACTGGGGCATAAGGTTGCCATAAGCCAGCCC | 0.636
GATGCTAGGTCAGGTTGGTCAGCTAACGGGTACG | 1.66
GCTACTGGGGCATCAGCAGGTTACCATAACTTAA | 1.74
GCTCAGAGGACAAGGTCAGAGCTTTGTCCGTAGA | 2.37
CCAGACAGGTGTGAAGGTAACTCAGCCTCGATTA | -0.298
GCAGACAGGTGAAACGCAGGTAACTCAGGGTGGC | 0.864
TCATATAGGTAATACACGTGAAAGTCGGCATCTA | 1.13

What follows are sequences tested on PPARg:RXRa (NR concentration 180 nM, RXRa partner concentration 90 nM) in the same assay as above.
Method in brief: as §1

Sequence | PBM binding z-score
CGTCCAAGGCCAAGGTCAGTGAAAGAGACTCGAA | 0.804
CCGACTGGGCCAAGGTTACCATAACGCACAGCCA | 1.97
AGTCATAGTTCAGGACGAGGTAACGTAAAGCACG | 1.53
CGAACTAGGTCAAGGACAGTTAATCTCCGCACGC | 7.29
ATCTCTAGGTAAAAGCTCAGTGAATCCCGAGGAT | 1.13
CGTCCAAGGTCGATGCTAGGTCAGTGAAAGCATT | -0.125
CGTCCAAGGTCAATGCTAGGTCAGTCAAAGCATT | 4
TCTTGTAGATCATTAGAGGTTAAGAAAGTGCGCT | -0.111
CGAACGAGGGCATGATTTGATAGCAAATGCCGAT | 0.992
CGGCCTAGGTCAGGGCCAGTATAGGAGGAACGTT | 0.691
CAAACTAGGTCACAGAGGTCATAGTCCGTGCGTA | 10
GCTAGCAGGCCATTTGGGTCATTCAATGACGGGC | 0.533
CCTAATGGGCCAAGGTCATTGATCAGTCAAAGCA | 2.44
GCGACTGGGGCATCAGCAGATTACCATAACTTAA | 1.02
TCTCGGAGGACACGAAGGTCCGAGCTTTCCAGAG | -0.408
ACAGACAGATGAGTGAAGGTAACTCAGCTGGACG | 0.883
CCTTACGGGTCACTCCAGGTAATAGCATCGGAGT | 3.75
CCTACTGGCCCAAAAAGGTCATTGATGCCGATAA | 1.35
CGAACTAGGTCAGAAGAGGACAGTGAAGGATGAT | 5.79
ATACCAAGGTGATCGTGAGGTCGTGGATACTAAC | 0.846

Sequence | PBM binding z-score
TGTCACAGTTCAAAGGTAACGTAAGTATCCACAC | 4.43
ATCTCTAGGTAAAGATAATTCAGTGAATGCAAAT | 0.908
TGTCAAAGTTCAAAGGTAAGGTAAGTATCCACAC | 8.72
TCAGATAGGTAAATGCTAGGTGAAAGTCCGATCT | 0.231
CCTACTGGGCCAAAGGTCATTGAGTCCAATGCTC | 11.6
GGAACGTGGGCATTCGAGTTGATAGCATGGCGAT | 0.22
TCTGCCAGGTCAGTTGGTCAGCTAACGAGCTGCC | -0.0729
ATCTCTAGGTAAAAGTTCCGTGAATCCCGAGGAT | 2.36
TTTAGCAGGCCAGAGGGTCACTCAAGAGGTACGG | 2.08
CGAACTAGGTCATCCAGGAAAGTGAATACATTGA | 7.91
GATACAGGGTAAAGGCCAGAGTACGCGTATTGAT | 4.52
TCTGCTAGGTCAACGATGTTCAGCTAATCTGCTA | 2.54
TCGTGTAGGTTAGTCGGGGCATTCAGCCAACATA | -0.0243
CCGACTGGGGCATAAGGTTGCCATAAGCCAGCCC | 0.999
GATGCTAGGTCAGGTTGGTCAGCTAACGGGTACG | 0.776
GCTACTGGGGCATCAGCAGGTTACCATAACTTAA | 2.37
GCTCAGAGGACAAGGTCAGAGCTTTGTCCGTAGA | 0.282
CCAGACAGGTGTGAAGGTAACTCAGCCTCGATTA | 0.084
GCAGACAGGTGAAACGCAGGTAACTCAGGGTGGC | 0.383
TCATATAGGTAATACACGTGAAAGTCGGCATCTA | 1.1
